# Bioassay records from PubChem.
# Most compounds without a hit are left out; they make up all but 0.42% or so of the library.
# Tb PGK inh – blocks T. brucei phosphoglycerate kinase; P07378; PGK/GAPDH coupled, Kinase-Glo luminescence, 60 min; Potency, µM (doses to about 57.5 µM), for the others: top-dose activity change, negative = inhibition, actives largely listed as inhibitors; hit rate 0.043% among 380,000; further: nearly all actives have a fitted effect of over 60% in size
#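 Recombinant glycosomal PGK reaction used 1,3-bisphosphoglycerate generated in-well by GAPDH (100nM final) in 100mM TEA pH 7.6, 5mM MgCl2, 0.01% Tween-20. After 60 minutes at room temperature, ATP was read by Kinase-Glo Plus luminescence end-point.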
# Tb PFK inh – inhibitors of T. brucei phosphofructokinase | O15648 | T. brucei PFK, ADP-Glo luminescence | Potency, µM (doses to about 57.5 µM), inactives show at the highest dose activity, negative = inhibition, hits mostly inhibitors | hit rate 0.17% among 330,000 | AID 485367;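 further: 0% = uninhibited 1x PFK enzyme wells and -100% = no-enzyme wells; nearly all actives have a fitted effect of over 60% in size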
#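 1.25 nM PFK with 0.5 mM F6P and 0.1 mM ATP in 0.1 M TEA pH 8.0, 5 mM MgCl2, incubated 45 min at room temperature; ADP measured by ADP-Glo luminescence; compounds titrated up to 57 uM.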
# GLS inhibitor – blocks human kidney-isoform glutaminase activity; O94925; GLS enzymatic activity, qHTS titration; Potency, µM (titrated, usually from 45.5 µM), without a hit: top-dose activity change, negative = inhibition, usual class: inhibitors; hit rate 0.21% among 410,000; AID 624170
#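 Glutamate formation by hKGA was monitored fluorometrically using coupled glutamate oxidase, HRP and Amplex Red. Substrate was added as 1 mM L-glutamine solution; incubation was 30 min at RT after an initial read.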
# Pin1 inh – blocks the human prolyl isomerase Pin1; Q13526; Pin1 FP peptide displacement, HiFluor488, 10 min; Potency, µM (titrated, usually from 115 µM), without a hit: at the top dose activity, negative = inhibition, most hits filed as inhibitors; hit rate 0.009% among 390,000; active means well fitted inhibition curve with a large enough effect in the polarisation, with a control signal flat, not every such curve was filed as active; inconclusive means small, poorly fitted or top-dose-only effect, or effect the other way, or a change in a side signal; inactive means no such curve, though single readings can be large or run the other way; the % refers to the polarisation
# Target sequence (Q13526 whole entry, looked up): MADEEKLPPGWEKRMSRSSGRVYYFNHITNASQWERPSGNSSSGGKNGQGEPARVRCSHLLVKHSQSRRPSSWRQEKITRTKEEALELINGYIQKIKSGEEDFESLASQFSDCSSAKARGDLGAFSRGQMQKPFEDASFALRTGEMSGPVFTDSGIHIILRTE
# B2AR arrestin – agonists driving beta-arrestin recruitment to human beta2-adrenergic receptor | P07550 | beta-arrestin recruitment to beta2AR, cell-based reporter | hit rate 0.02% among 330,000 | Potency, µM (doses to about 46.1 µM), without a hit: at the top dose activation, actives largely listed as activators;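 further: 0% = DMSO controls and full agonism = EC100 isoproterenol or metaproterenol; nearly all actives have a fitted effect of over 65% in size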
# Target sequence (P07550 whole entry, looked up): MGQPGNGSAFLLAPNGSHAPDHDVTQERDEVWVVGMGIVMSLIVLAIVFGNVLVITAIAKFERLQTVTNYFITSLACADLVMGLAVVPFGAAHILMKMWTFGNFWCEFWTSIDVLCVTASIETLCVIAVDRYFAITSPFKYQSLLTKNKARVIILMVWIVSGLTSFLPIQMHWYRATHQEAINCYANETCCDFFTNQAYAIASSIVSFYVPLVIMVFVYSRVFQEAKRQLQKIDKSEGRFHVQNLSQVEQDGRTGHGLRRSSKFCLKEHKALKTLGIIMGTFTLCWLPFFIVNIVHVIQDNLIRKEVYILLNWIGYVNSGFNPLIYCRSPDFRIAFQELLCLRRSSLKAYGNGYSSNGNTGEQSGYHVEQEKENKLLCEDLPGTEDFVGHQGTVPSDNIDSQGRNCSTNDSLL
# Chronic BCR inh – blocks chronic active B-cell receptor signaling; ABC-DLBCL IkBa-CBG/CBR reporter, luminescence ratio, 4 h; Potency, µM (top dose mostly 46.1 µM), for inactives: top-dose activity change, negative = inhibition, most hits filed as inhibitors; hit rate 0.05% among 340,000; AID 493014; active means well fitted inhibition curve with a large enough effect in the signal ratio, with a control signal flat, not every such curve was filed as active; inconclusive means small, poorly fitted or top-dose-only effect, or effect the other way, or a change in a side signal; the % refers to the signal ratio;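 further: plate controls were basal doxycycline-induced cells for no effect and cells given 10 µM MG132 for full effect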
#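 Doxycycline induced both beetle luciferases in TMD8 lymphoma cells; IKK-driven degradation limits the IkappaBalpha-fused green signal, while red luminescence normalises for cell number and nonspecific effects. Compounds tested up to 46 uM, 4 hrs.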
# Starred values were filed as active, the others as inactive; i = inactive; ? = inconclusive; . = not tested or not shown; ! = not confirmed by another sample. Unless noted, the call rests on the fitted dose curve; in most records, active means well fitted curve in the direction sought with a large enough effect; inconclusive means small, poorly fitted or top-dose-only effect, or another doubt; inactive means no such curve, though single readings can be large; an effect the other way counts as inactive or inconclusive. Unless noted, on the % scale 0 is the no-effect control and ±100 the full control effect; potency means the concentration at half of the fitted maximal effect.
SMILES,Tb PGK inh,Tb PFK inh,GLS inhibitor,Pin1 inh,B2AR arrestin,Chronic BCR inh
O=C1CCCC2=C1C1(CCCOC1)N=C(Nc1nc3ccccc3o1)N2 (stereo not given),.,.,.,-0.4%,.,.
Cc1ccc(-c2ccnc(N3CCC(C(N)=O)CC3)n2)cc1,.,.,.,8.3%,.,.
Nc1ccc(C2=Nc3cccc4cccc(c34)N2)cc1,.,1.8%,8.0%,6.2%,0.0%,-17.4%
CC(=O)N1N=C(c2ccco2)CC1c1cc2cc(C)ccc2nc1Cl (stereo not given),1.2%,0.1%,5.62µM*,-7.2%,0.2%,5.0%
CCC(Oc1ccccc1)C(=O)NC1C(=O)N2C1SC(C)(C)C2C(=O)O (stereo not given),-1.9%,-3.1%,25.1µM*,-6.9%,-0.3%,-0.1%
COc1ccccc1Cn1c(=S)[nH]c2ccccc2c1=O,-3.3%,0.5%,20µM*,0.9%,10.3%,-16.2%
Cc1ccc(NS(=O)(=O)c2ccc3ccccc3c2)cc1C,.,.,.,4.8%,.,.
Cc1ccc(C2C3=C(CCCC3=O)Nc3[nH]c(=S)[nH]c(=O)c32)cc1 (stereo not given),-0.9%,1.7%,?,7.5%,-1.0%,1.2%
CCOC(=O)c1ccc2ncc(C(=O)OCC)c(Nc3ccc(N4CCOCC4)cc3)c2c1,i,0.2%,2.5%,4.8%,-0.2%,-8.9%
NS(=O)(=O)c1ccc(CCNC(=O)CCS(=O)(=O)c2ccc(Br)cc2)cc1,.,15.1µM*,?,-9.2%,-1.0%,-4.0%
Cc1ccc(C)c2c1c1ccccc1n2C,0.4%,-1.8%,5.7%,0.9%,0.3%,1.1%
Cn1c(=O)n(Cc2ccccc2)c(=O)c2c1nc1n2CCS1,i,0.0%,11.2µM*,-3.4%,0.0%,6.5%
O=C1C(=Cc2ccco2)CCC1=Cc1ccco1,3.55µM*,.,72.7%,.,.,.
O=C(O)c1cccc(-n2cccc2/C=C2/NC(=O)N(c3ccc(Cl)cc3)C2=O)c1,3.16µM*,?,-3.7%,.,0.2%,?
Cc1ccccc1Cn1c(=O)c2c(nc3n2CCCN3Cc2ccccc2)n(C)c1=O,-0.6%,.,11.2µM*,4.5%,.,.
Cc1cc2c(s1)c1cnn(Cc3ccccc3C)c(=O)c1n2C,.,.,.,-2.0%,.,.
N#Cc1cccc(NS(=O)(=O)c2ccc3c(c2)CCC(=O)N3)c1,.,.,.,-3.1%,.,.
Oc1ccccc1Nc1ccccn1,i,-1.4%,12.6µM*,-0.5%,-0.3%,0.1%
O=C(O)c1ccc(N/N=C/c2cc(Br)cs2)cc1,1.8%,0.2%,8.91µM*,-6.2%,0.5%,?
Oc1ccc(NCc2ccccc2OCc2ccccc2)cc1,-9.4%,-7.6%,?,?,7.31µM*,?
Cc1ccc(C(=O)O/N=C(\N)c2ccccn2)cc1,25.1µM*,?,5.3%,-3.9%,-0.4%,?
Cc1cc(C)c(S(=O)(=O)c2ccccc2Cl)c(Cl)n1,.,-2.7%,.,.,-0.3%,-11.0%
CCOc1ccc2ccccc2c1C(=O)N[C@@H]1C(=O)N2[C@@H]1SC(C)(C)[C@@H]2C(=O)O,2.3%,-2.0%,3.98µM*!,-9.7%,0.0%,-0.4%
N=c1c2c(ncn1-c1ccccc1)Oc1ccc3ccccc3c1C2c1ccc2c(c1)OCCO2 (stereo not given),.,.,.,113.8%,.,.
CN(C)c1cc2c3ccccc3n(C)c2cc1N,-2.0%,.,11.2µM*,0.0%,.,.
SMILES,Tb PGK inh,Tb PFK inh,GLS inhibitor,Pin1 inh,B2AR arrestin,Chronic BCR inh
CC1(C)SC2C(C(=O)O)N=C(Cc3ccccc3)N2C1C(=O)O (stereo not given),-6.4%,.,15.8µM*,.,.,.
Cc1cc(C)c(S(=O)(=O)c2ccc(F)cc2C)c(Cl)n1,-3.5%,-0.5%,15.8µM*,1.2%,0.5%,?
CC1(C)S[C@@H]2[C@H](NC(=O)Cc3ccccc3)C(=O)N2[C@@H]1C(=O)O,.,.,12.6µM*,.,.,.
Cn1ccnc1SCC(=O)c1ccc(Cl)cc1,-2.6%,-15.7%,1.4%,-3.7%,3.7%,17.8µM*
COc1ccc(-c2nc(-c3ccccn3)no2)cc1,15.8µM*,?,7.4%,-1.0%,0.0%,?
O=C(CSc1nnc(-c2ccc(O)cc2)o1)N1CCOCC1,-0.3%,1.4%,8.91µM*,0.9%,-0.3%,?
CN1C2CCC1CC(NC(=O)n1c(=O)[nH]c3ccccc31)C2 (stereo not given),.,.,-3.0%,.,.,.
CCCCCCC(O)C/C=C\CCCCCCCC(=O)O (stereo not given),.,.,3.0%,.,.,.
Cc1ccc(/C=C/C(=O)NC2CCCCCCC2)o1,-1.6%,-23.4%,10µM*,11.6%,-2.0%,?
N#Cc1nc(Nc2cc(F)cc(F)c2)c2ncn(CCO)c2n1,.,.,.,13.6%,.,.
Cc1cc(C=O)c(C)n1-c1cc(C(=O)O)cc(C(=O)O)c1,10µM*,?,17.8µM*,-18.0%,3.7%,-0.9%
Cc1ccc(C)c(N2C(=N)S/C(=C\c3ccc(-c4ccccc4C(=O)O)o3)C2=O)c1,0.4%,2.8%,0.0%,64.4%,0.1%,?
Cc1cc(C=O)c(C)n1-c1cccc(C(=O)O)c1,-4.6%,-12.4%,-14.2%,-14.7%,0.2%,-0.8%
O=c1[nH]c2ccccc2c(O)c1O,i,-26.1%,5.62µM*,9.1%,11.2%,?
O=c1c2ccc(F)cc2sn1-c1ccccc1,-7.9%,.,7.08µM*,.,.,.
CO[C@@]1(NC(=O)CSC(F)F)C(=O)N2C(C(=O)O)=C(CSc3nnnn3CCO)CO[C@@H]21,.,.,1.2%,.,.,.
Cc1ccc(Sc2oc(/C=N/n3cnnc3)cc2Br)cc1,-5.4%,5.6%,8.91µM*,-1.4%,-0.8%,-17.0%
CCn1c(=O)cc(SCC(=O)N2CCN(c3ccccn3)CC2)c2ccccc21,i,1.4%,7.6%,4.1%,-0.1%,16.4µM*
O=C(CCS(=O)(=O)c1ccc(Br)cc1)NCCc1ccccc1,?,-18.6%,-6.4%,-27.3%,0.5%,0.6%
NC(=O)C1CCN(c2nnc(-c3ccc4c(c3)OCCCO4)s2)CC1,.,.,.,3.4%,.,.
